# The full list was thinned out, with the strongest signals kept by preference.
# B1: Epa11 (Candida glabrata) (protein)
# chain: MGSSHHHHHHSSGLVPRGSHMASSNAPNYPVGCSPSVGTQLTPGLSLEVYAYPMDGNNGYCWNATYKDPEFPRSGYLKNKLLGKADGVVGPLNFLAKNKDCSPKVDTLPAGFNFPQPITVTNFTMVLFGYLAPKQSGKYTFKLLADDLLLLNLGATNAFDCCNREATKNNLGEFLAYNLWPNQDKNVTVYLEKGVYYPLRLFFNNRDGGSQLDFSYYFNDSPAPLTDFSGMFFSVPDGAECPARI
# Columns and labels:
# Test in all cases: glycan array binding signal (z-score within array); higher = stronger binding
# Settings in all cases: glycan notation: IUPAC condensed, linker removed
# [1] = target: Fuc(a1-2)Gal(b1-3)GalNAc(a1-3)[Fuc(a1-2)]Gal(b1-4)Glc
# How it was run: (§1)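 Glycan array data were curated from 3228 arrays in the Consortium for Functional Glycomics database and kept only where the protein sequence was available. Glycan names were converted to IUPAC-condensed notation, and columns mapping to the same glycan were averaged. The binding signal is a within-array Z-score, averaged across arrays of the same protein sequence at different concentrations or buffers and across linkers. Negative Z-scores can be read as non-binding.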
# [2] = target: Fuc(a1-2)Gal(b1-3)[Fuc(a1-4)]GlcNAc(b1-2)Man(a1-3)[Fuc(a1-2)Gal(b1-3)[Fuc(a1-4)]GlcNAc(b1-2)Man(a1-3)]Man(b1-4)GlcNAc(b1-4)GlcNAc
# How it was run: as §1
# [3] = target: Fuc(a1-2)Gal(b1-4)Fuc(a1-3)]GlcNAc(b1-2)Man(a1-3)[Fuc(a1-2)Gal(b1-4)[Fuc(a1-3)]GlcNAc(b1-2)Man(a1-6)]Man(b1-4)GlcNAc(b1-4)GlcNAc
# How it was run: as §1
# [4] = target: Fuc(a1-2)Gal(b1-4)GlcNAc(b1-3)Gal(b1-4)GlcNAc
# How it was run: as §1
# [5] = target: Fuc(a1-2)Gal(b1-4)GlcNAc(b1-3)Gal(b1-4)GlcNAc(b1-3)Gal(b1-4)GlcNAc
# How it was run: as §1
# [6] = target: Fuc(a1-2)Gal(b1-4)GlcNAc(b1-3)[Fuc(a1-3)[Gal(b1-4)]GlcNAc(b1-6)]Gal(b1-4)Glc
# How it was run: as §1
# [7] = target: Fuc(a1-2)[Gal(a1-4)]Gal(b1-4)GlcNAc
# How it was run: as §1
# [8] = target: Fuc(a1-2)[GalNAc(a1-3)]Gal(b1-3)GalNAc(a1-3)[Fuc(a1-2)]Gal(b1-4)GlcNAc
# How it was run: as §1
# [9] = target: Fuc(a1-2)[GalNAc(a1-3)]Gal(b1-3)GlcNAc(b1-6)GalNAc
# How it was run: as §1
# [10] = target: Fuc(a1-3)[Gal(b1-4)]GlcNAc(b1-3)Gal(b1-3)[Fuc(a1-4)]GlcNAc
# How it was run: as §1
# [11] = target: Gal(a1-4)Gal(b1-3)GlcNAc(b1-2)Man(a1-3)[Gal(a1-4)Gal(b1-3)GlcNAc(b1-2)Man(a1-6)]Man(b1-4)GlcNAc(b1-4)GlcNAc
# How it was run: as §1
# Gal(b1-3)GalNAc(b1-3)Gal = target: Gal(b1-3)GalNAc(b1-3)Gal
# How it was run: as §1
# [12] = target: Gal(b1-3)GlcNAc(b1-3)Gal(b1-4)Glc
# How it was run: as §1
# [13] = target: Gal(b1-3)[Fuc(a1-4)]GlcNAc(b1-3)Gal(b1-3)[Fuc(a1-4)]GlcNAc
# How it was run: as §1
# [14] = target: Gal(b1-4)GalNAc(a1-3)[Fuc(a1-2)]Gal(b1-4)GlcNAc
# How it was run: as §1
# [15] = target: Gal(b1-4)GlcNAc(b1-2)[Gal(b1-4)GlcNAc(b1-4)]Man(a1-3)[Gal(b1-4)GlcNAc(b1-2)Man(a1-6)]Man(b1-4)GlcNAc(b1-4)GlcNAc
# How it was run: as §1
# [16] = target: Gal(b1-4)GlcNAc(b1-3)Gal(b1-3)GalNAc
# How it was run: as §1
# [17] = target: Gal(b1-4)GlcNAc(b1-3)Gal(b1-4)GlcNAc(b1-2)[Gal(b1-4)GlcNAc(b1-3)Gal(b1-4)GlcNAc(b1-6)]Man(a1-6)[Gal(b1-4)GlcNAc(b1-3)Gal(b1-4)GlcNAc(b1-2)Man(a1-3)]Man(b1-4)GlcNAc(b1-4)[Fuc(a1-6)]GlcNAc
# How it was run: as §1
# [18] = target: Gal(b1-4)GlcNAc(b1-3)Gal(b1-4)GlcNAc(b1-3)Gal(b1-4)GlcNAc(b1-2)Man(a1-3)[Gal(b1-4)GlcNAc(b1-3)Gal(b1-4)GlcNAc(b1-3)Gal(b1-4)GlcNAc(b1-2)Man(a1-6)]Man(b1-4)GlcNAc(b1-4)GlcNAc
# How it was run: as §1
# [19] = target: Gal(b1-4)GlcNAc(b1-3)Gal(b1-4)GlcNAc(b1-3)Gal(b1-4)GlcNAc(b1-2)[Gal(b1-4)GlcNAc(b1-3)Gal(b1-4)GlcNAc(b1-3)Gal(b1-4)GlcNAc(b1-6)]Man(a1-6)[Gal(b1-4)GlcNAc(b1-3)Gal(b1-4)GlcNAc(b1-3)Gal(b1-4)GlcNAc(b1-2)Man(a1-3)]Man(b1-4)GlcNAc(b1-4)[Fuc(a1-6)]GlcNAc
# How it was run: as §1
# [20] = target: Gal(b1-4)GlcNAc(b1-3)Gal(b1-4)GlcNAc(b1-6)[Gal(b1-3)]GalNAc
# How it was run: as §1
# [21] = target: Gal(b1-4)GlcNAc(b1-3)[GlcNAc(b1-6)]Gal(b1-4)GlcNAc
# How it was run: as §1
# Gal3S(b1-4)Glc6S = target: Gal3S(b1-4)Glc6S
# How it was run: as §1
# [22] = target: Gal3S(b1-4)[Fuc(a1-3)]Glc6S
# How it was run: as §1
# Gal3S4S(b1-4)GlcNAc = target: Gal3S4S(b1-4)GlcNAc
# How it was run: as §1
# GalNAc(a1-3)Gal = target: GalNAc(a1-3)Gal
# How it was run: as §1
# [23] = target: GalNAc(a1-3)GalNAc(b1-3)Gal(a1-4)Gal(b1-4)Glc
# How it was run: as §1
# [24] = target: GalNAc(b1-3)Gal(a1-4)Gal(b1-4)GlcNAc(b1-3)Gal(b1-4)Glc
# How it was run: as §1
# Glc(a1-4)Glc = target: Glc(a1-4)Glc
# How it was run: as §1
# Glc(a1-6)Glc(a1-6)Glc = target: Glc(a1-6)Glc(a1-6)Glc
# How it was run: as §1
# [25] = target: GlcA3S(b1-3)Gal(b1-4)GlcNAc(b1-2)Man
# How it was run: as §1
# [26] = target: GlcA3S(b1-3)Gal(b1-4)GlcNAc(b1-3)Gal(b1-4)Glc
# How it was run: as §1
# [27] = target: GlcNAc(a1-4)Gal(b1-4)GalNAc
# How it was run: as §1
# [28] = target: GlcNAc(a1-4)Gal(b1-4)GlcNAc(b1-3)Gal(b1-4)[Fuc(a1-3)]GlcNAc(b1-3)Gal(b1-4)[Fuc(a1-3)]GlcNAc
# How it was run: as §1
# [29] = target: GlcNAc(b1-2)[GlcNAc(b1-4)]Man(a1-3)[GlcNAc(b1-4)][GlcNAc(b1-2)[GlcNAc(b1-6)]Man(a1-6)]Man(b1-4)GlcNAc(b1-4)[Fuc(a1-6)]GlcNAc
# How it was run: as §1
# [30] = target: GlcNAc(b1-3)Gal(b1-4)GlcNAc(b1-3)Gal(b1-4)GlcNAc(b1-3)Gal(b1-4)GlcNAc(b1-2)Man(a1-3)[GlcNAc(b1-3)Gal(b1-4)GlcNAc(b1-3)Gal(b1-4)GlcNAc(b1-3)Gal(b1-4)GlcNAc(b1-2)Man(a1-6)]Man(b1-4)GlcNAc(b1-4)GlcNAc
# How it was run: as §1
# GlcNAc(b1-6)GalNAc = target: GlcNAc(b1-6)GalNAc
# How it was run: as §1
# [31] = target: Man(a1-3)[Man(a1-6)]Man(b1-4)GlcNAc(b1-4)[Fuc(a1-6)]GlcNAc
# How it was run: as §1
# [32] = target: Neu5Ac(a2-3)Gal(b1-3)GlcNAc(b1-2)Man
# How it was run: as §1
# [33] = target: Neu5Ac(a2-3)Gal(b1-3)GlcNAc(b1-2)Man(a1-3)[GlcNAc(b1-4)][Neu5Ac(a2-3)Gal(b1-3)GlcNAc(b1-2)Man(a1-6)]Man(b1-4)GlcNAc(b1-4)GlcNAc
# How it was run: as §1
# [34] = target: Neu5Ac(a2-3)Gal(b1-3)GlcNAc(b1-3)GalNAc
# How it was run: as §1
# [35] = target: Neu5Ac(a2-3)Gal(b1-3)GlcNAc(b1-6)GalNAc
# How it was run: as §1
# [36] = target: Neu5Ac(a2-3)Gal(b1-3)[Fuc(a1-4)]GlcNAc
# How it was run: as §1
# [37] = target: Neu5Ac(a2-3)Gal(b1-4)GlcNAc(b1-2)Man(a1-3)[Neu5Ac(a2-6)Gal(b1-4)GlcNAc(b1-2)Man(a1-6)]Man(b1-4)GlcNAc(b1-4)GlcNAc
# How it was run: as §1
# [38] = target: Neu5Ac(a2-3)Gal(b1-4)GlcNAc(b1-3)Gal
# How it was run: as §1
# [39] = target: Neu5Ac(a2-3)Gal(b1-4)GlcNAc(b1-3)Gal(b1-4)GlcNAc(b1-6)[Gal(b1-3)]GalNAc
# How it was run: as §1
# [40] = target: Neu5Ac(a2-6)Gal(b1-4)GlcNAc(b1-2)Man(a1-3)[Neu5Ac(a2-6)Gal(b1-4)GlcNAc(b1-2)Man(a1-6)]Man(b1-4)GlcNAc(b1-4)GlcNAc
# How it was run: as §1
# [41] = target: Neu5Ac(a2-6)GlcNAc(b1-4)GlcNAc(b1-4)GlcNAc
# How it was run: as §1
# Neu5Ac(b2-6)GalNAc = target: Neu5Ac(b2-6)GalNAc
# How it was run: as §1
# [42] = target: Neu5Gc(a2-3)Gal(b1-3)GlcNAc
# How it was run: as §1
# [43] = target: Neu5Gc(a2-3)Gal(b1-4)GlcNAc
# How it was run: as §1
# Neu5Gc(a2-6)GalNAc = target: Neu5Gc(a2-6)GalNAc
# How it was run: as §1
binder,measurement,setting,value
B1,glycan array binding signal (z-score),[1],-0.518
same,glycan array binding signal (z-score),[2],-0.183
same,glycan array binding signal (z-score),[3],2.88
same,glycan array binding signal (z-score),[4],-0.92
same,glycan array binding signal (z-score),[5],-0.015
same,glycan array binding signal (z-score),[6],0.437
same,glycan array binding signal (z-score),[7],0.294
same,glycan array binding signal (z-score),[8],-0.24
same,glycan array binding signal (z-score),[9],-0.276
same,glycan array binding signal (z-score),[10],-0.232
same,glycan array binding signal (z-score),[11],1.7
same,glycan array binding signal (z-score),Gal(b1-3)GalNAc(b1-3)Gal,-0.185
same,glycan array binding signal (z-score),[12],-0.214
same,glycan array binding signal (z-score),[13],2.35
same,glycan array binding signal (z-score),[14],-0.453
same,glycan array binding signal (z-score),[15],-0.412
same,glycan array binding signal (z-score),[16],-0.415
same,glycan array binding signal (z-score),[17],1.98
same,glycan array binding signal (z-score),[18],2.67
same,glycan array binding signal (z-score),[19],1.94
same,glycan array binding signal (z-score),[20],1.77
same,glycan array binding signal (z-score),[21],-0.836
same,glycan array binding signal (z-score),Gal3S(b1-4)Glc6S,0.304
same,glycan array binding signal (z-score),[22],1.71
same,glycan array binding signal (z-score),Gal3S4S(b1-4)GlcNAc,-0.9
same,glycan array binding signal (z-score),GalNAc(a1-3)Gal,-0.428
same,glycan array binding signal (z-score),[23],-0.437
same,glycan array binding signal (z-score),[24],-0.094
same,glycan array binding signal (z-score),Glc(a1-4)Glc,-1.42
same,glycan array binding signal (z-score),Glc(a1-6)Glc(a1-6)Glc,-0.516
same,glycan array binding signal (z-score),[25],0.356
same,glycan array binding signal (z-score),[26],-0.579
same,glycan array binding signal (z-score),[27],-0.891
same,glycan array binding signal (z-score),[28],0.211
same,glycan array binding signal (z-score),[29],2.33
same,glycan array binding signal (z-score),[30],-0.16
same,glycan array binding signal (z-score),GlcNAc(b1-6)GalNAc,-0.586
same,glycan array binding signal (z-score),[31],5.52
same,glycan array binding signal (z-score),[32],-0.819
same,glycan array binding signal (z-score),[33],2.81
same,glycan array binding signal (z-score),[34],0.127
same,glycan array binding signal (z-score),[35],0.52
same,glycan array binding signal (z-score),[36],-0.534
same,glycan array binding signal (z-score),[37],-0.573
same,glycan array binding signal (z-score),[38],-0.477
same,glycan array binding signal (z-score),[39],-0.079
same,glycan array binding signal (z-score),[40],-0.433
same,glycan array binding signal (z-score),[41],-0.053
same,glycan array binding signal (z-score),Neu5Ac(b2-6)GalNAc,-0.375
same,glycan array binding signal (z-score),[42],0.029
same,glycan array binding signal (z-score),[43],-0.644
same,glycan array binding signal (z-score),Neu5Gc(a2-6)GalNAc,-0.604

# Source: the supplement of paper PMC8728848
